Source: PubChem BioAssay (NCATS)
Inconclusive results are not listed. Where a call stands in place of a potency, no number is given. Calls of active or inactive are those of the source. The call rests on the fitted dose curve; in most records, active means well fitted inhibition curve with a large enough effect; inconclusive means small, poorly fitted or top-dose-only effect; inactive means flat fitted curve, though single readings scatter.

Columns and labels:
Assay in all cases: qHTS profiling for inhibitors of Plasmodium falciparum proliferation (AID 504749); further: nearly all actives have a fitted effect of over 60% in size
Conditions in all cases: P. falciparum in erythrocytes, SYBR Green DNA, 72 h; series mostly up to 28.7 µM
[1] = tested on: DFO2036
Summary of the method: (§1)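 In a 72 h erythrocytic culture (37 C, humidified, 5% CO2) at 2.5% hematocrit and 0.3% starting parasitemia, compounds were tested; SYBR Green I in detergent lysis buffer stained parasite DNA overnight.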

[2] = tested on: DIV14
Summary of the method: as §1

[3] = tested on: DIV17
Summary of the method: as §1

[4] = tested on: DIV30
Summary of the method: as §1

[5] = tested on: Dd2
Summary of the method: as §1

[6] = tested on: FAB9
Summary of the method: as §1

[7] = tested on: HB3
Summary of the method: as §1

[8] = tested on: ICS
Summary of the method: as §1

[9] = tested on: ECU
Summary of the method: as §1

[10] = tested on: GB4
Summary of the method: as §1
Potency means the concentration at half of the fitted maximal effect.

| Compound | Potency [1] | Potency [2] | Potency [3] | Potency [4] | Potency [5] | Potency [6] | Potency [7] | Potency [8] | Potency [9] | Potency [10] |
| --- | --- | --- | --- | --- | --- | --- | --- | --- | --- | --- |
| CN1CCCC(n2nc(Cc3ccc(Cl)cc3)c3ccccc3c2=O)CC1 (stereo not drawn) | inactive | 7.57 µM (active) | 7.57 µM (active) | inactive | 11.2 µM (active) | inactive | inactive | 8.91 µM (active) |  |  |
| COc1c(N2CCNC(C)C2)c(F)cc2c(=O)c(C(=O)O)cn(C3CC3)c12 (stereo not drawn) | inactive | inactive | inactive | inactive |  | inactive | inactive | inactive | inactive | inactive |
| CC(C)Cn1cnc2c(N)nc3ccccc3c21 | inactive | inactive | inactive | inactive | inactive | inactive |  | inactive | inactive | inactive |
| CC(C)(C#N)c1cc(Cn2cncn2)cc(C(C)(C)C#N)c1 | inactive | inactive | inactive | inactive | inactive | inactive | inactive | inactive | inactive | inactive |
| S=P(N1CC1)(N1CC1)N1CC1 | inactive | inactive | inactive |  | inactive | inactive | inactive | inactive | inactive | inactive |
| CN1CCN(c2c(F)cc3c(=O)c(C(=O)O)cn4c3c2OCN4C)CC1 | inactive | inactive | inactive | inactive | inactive | inactive | inactive | inactive | inactive | inactive |
| COc1ccc(C(=O)CC(=O)c2ccc(C(C)(C)C)cc2)cc1 | inactive | inactive | inactive | inactive |  | inactive |  |  | inactive | inactive |
| Cc1ccnc2c1NC(=O)c1cccnc1N2C1CC1 | inactive | inactive | inactive | inactive | inactive | inactive | inactive | inactive | inactive | inactive |
| COc1cc2c(Nc3ccc(Br)cc3F)ncnc2cc1OCC1CCN(C)CC1 | 0.794 µM (active) | 1.51 µM (active) | 2.39 µM (active) |  | 8.91 µM (active) | 10 µM (active) | 5.01 µM (active) | 3.98 µM (active) | 3.16 µM (active) | 1.51 µM (active) |
| CC(=O)Oc1ccccc1C(=O)Nc1ncc([N+](=O)[O-])s1 | inactive | 13.5 µM (active) | 12 µM (active) | inactive |  | inactive |  | 11.2 µM (active) | inactive |  |
| CCCCOc1ccc(CC(=O)NO)cc1 | 2.82 µM (active) | 1.44 µM (active) | 2.87 µM (active) | 2.56 µM (active) | 3.55 µM (active) |  | 3.98 µM (active) | 3.16 µM (active) |  | 3.22 µM (active) |
| O=P(O)(O)C(O)(Cc1cccnc1)P(=O)(O)O | inactive | inactive | inactive |  | inactive | inactive | inactive | inactive | inactive | inactive |
| NCCCC(O)(P(=O)(O)O)P(=O)(O)O | inactive | inactive | inactive | inactive | inactive | inactive | inactive | inactive | inactive | inactive |
| C[C@]12C=CC(=O)C=C1CC[C@@H]1[C@@H]2C(=O)C[C@@]2(C)[C@H]1CC[C@]2(O)C(=O)CO | inactive | inactive | inactive | inactive | inactive | inactive | inactive | inactive | inactive | inactive |
| CN(C)CCc1c[nH]c2ccc(CS(=O)(=O)N3CCCC3)cc12 | inactive | inactive | inactive | inactive | inactive | inactive | inactive | inactive | inactive | inactive |
| C1CCC(C(CC2CCCCN2)C2CCCCC2)CC1 (stereo not drawn) | 11.2 µM (active) | 3.79 µM (active) | 3.38 µM (active) |  | 12.6 µM (active) |  | 11.2 µM (active) | 1.12 µM (active) | 5.01 µM (active) | 9.53 µM (active) |
| CC(C)(Sc1cc(C(C)(C)C)c(O)c(C(C)(C)C)c1)Sc1cc(C(C)(C)C)c(O)c(C(C)(C)C)c1 | inactive | inactive | inactive | inactive | inactive | inactive |  | 3.16 µM (active) | inactive | inactive |
| CC(N)C12CC3CC(CC(C3)C1)C2 (stereo not drawn) | inactive |  |  |  | inactive | inactive | inactive | inactive | inactive | 6.75 µM (active) |
| CC(C)(C)C(=O)OCOP(=O)(COCCn1cnc2c(N)ncnc21)OCOC(=O)C(C)(C)C |  |  |  | inactive |  | inactive |  |  | inactive |  |
| N[C@@H](Cc1ccc(O)c(O)c1)C(=O)O |  | inactive | inactive | inactive |  |  |  |  |  | inactive |
| Cc1oc(=O)oc1CN1CCN(c2cc3c(cc2F)c(=O)c(C(=O)O)c2n3C(C)S2)CC1 (stereo not drawn) | 7.94 µM (active) | 15.1 µM (active) | 16.9 µM (active) |  | 7.08 µM (active) |  | 8.91 µM (active) | 7.08 µM (active) | 10 µM (active) | 7.57 µM (active) |
| CCOC(=O)c1ccc(OC(=O)CCCCCN=C(N)N)cc1 | inactive |  | 4.55 µM (active) | inactive | inactive | inactive | 4.47 µM (active) | 2 µM (active) |  |  |
| CNNCc1ccc(C(=O)NC(C)C)cc1 | inactive |  |  | inactive | inactive | inactive | inactive |  | inactive | inactive |
| CCC(C)(C)c1ccc(CC(C)CN2C[C@@H](C)O[C@@H](C)C2)cc1 (stereo partly drawn) | inactive |  | inactive | inactive |  | inactive |  |  | inactive | inactive |

| Compound | Potency [1] | Potency [2] | Potency [3] | Potency [4] | Potency [5] | Potency [6] | Potency [7] | Potency [8] | Potency [9] | Potency [10] |
| --- | --- | --- | --- | --- | --- | --- | --- | --- | --- | --- |
| CC(C)OC(=O)C(C(=O)OC(C)C)=C1SC=CS1 | inactive |  | inactive |  | inactive | inactive | inactive | inactive | inactive | inactive |
| Oc1c(Cl)cc(Cl)c2cccnc12 | 10 µM (active) |  |  |  | inactive | inactive | inactive | 7.94 µM (active) |  | 12 µM (active) |
| CC1=CC(=O)c2ccccc2C1=O | inactive |  |  | inactive | inactive | inactive | inactive |  | inactive |  |
| CCn1cc(C(=O)O)c(=O)c2cc(F)c(N3CCN(C)CC3)cc21 |  | inactive | inactive | inactive | 12.6 µM (active) | inactive | inactive |  |  | inactive |
| CCn1cc(C(=O)O)c(=O)c2cc(F)c(N3CCNCC3)cc21 |  | inactive | inactive | inactive |  | inactive | inactive |  | inactive |  |
| CNCC[C@H](Oc1cccc2ccccc12)c1cccs1 |  |  | 3.01 µM (active) | 10.7 µM (active) | 6.31 µM (active) | inactive |  | 3.16 µM (active) | 11.2 µM (active) | 12 µM (active) |
| OC(Cn1cncn1)(Cn1cncn1)c1ccc(F)cc1F | inactive |  | inactive | inactive | inactive | inactive | inactive | inactive | inactive | inactive |
| O=c1oc2c(O)c(O)cc3c(=O)oc4c(O)c(O)cc1c4c23 |  |  |  |  | 2 µM (active) |  | 2 µM (active) | 0.891 µM (active) |  | 0.849 µM (active) |
| CCOC(=O)[C@H](CCc1ccccc1)N[C@H]1CS[C@H](c2cccs2)CN(CC(=O)O)C1=O | inactive |  | inactive | inactive | inactive | inactive | inactive |  |  |  |
| CCn1cc(C(=O)O)c(=O)c2cc(F)c(N3CCNCC3)nc21 |  | inactive | inactive | inactive |  | inactive | inactive |  | inactive | inactive |
| COc1cccc(N(C)C(=S)Oc2ccc3c(c2)CCCC3)n1 | inactive |  | inactive |  | inactive | inactive | inactive |  | inactive | inactive |
| COC(=O)Nc1nc2ccc(C(=O)c3ccccc3)cc2[nH]1 | inactive |  |  | inactive | inactive | inactive | inactive | inactive | inactive |  |
| CCOC(=O)c1ccc(C#Cc2ccc3c(c2)C(C)(C)CCS3)nc1 | inactive |  | inactive | inactive | inactive | inactive | inactive |  | inactive | inactive |
| CCOc1cc(N)c(Cl)cc1C(=O)NCC1CN(Cc2ccc(F)cc2)CCO1 (stereo not drawn) |  |  |  |  |  |  | 8.91 µM (active) | 3.98 µM (active) | 10 µM (active) | 12 µM (active) |
| NC(=O)c1cccnc1 | inactive |  | inactive | inactive | inactive | inactive | inactive | inactive | inactive | inactive |
| CC[C@H](C)C(=O)O[C@H]1C[C@@H](C)C=C2C=C[C@H](C)[C@H](CC[C@@H]3C[C@@H](O)CC(=O)O3)[C@H]21 | inactive | inactive |  | inactive | inactive | inactive | inactive | inactive | inactive | inactive |
| Cn1nnc2c(C(N)=O)ncn2c1=O | inactive |  | inactive | inactive | inactive | inactive | inactive | inactive | inactive | inactive |
| CN1CCN(c2c(F)cc3c(=O)c(C(=O)O)cn(CCF)c3c2F)CC1 | inactive |  | inactive | inactive | inactive | inactive | inactive | inactive | inactive | inactive |
| CNC(=O)c1cc(Oc2ccc(NC(=O)Nc3ccc(Cl)c(C(F)(F)F)c3)cc2)ccn1 |  | 2.69 µM (active) | 3.01 µM (active) | 1.07 µM (active) |  | inactive | 11.2 µM (active) | 1.12 µM (active) | 8.91 µM (active) | 13.5 µM (active) |
| CCCCCCNC(=O)n1cc(F)c(=O)[nH]c1=O |  | 5.36 µM (active) | 8.49 µM (active) | 13.5 µM (active) |  |  | 8.91 µM (active) | 4.47 µM (active) |  | 8.49 µM (active) |
| CN(Cc1cc(Br)cc(Br)c1N)C1CCCCC1 | inactive |  | inactive | inactive |  | inactive |  |  | inactive |  |
| O=C(O)c1cn(C2CC2)c2cc(N3CCNCC3)c(F)cc2c1=O |  |  | inactive |  | 3.16 µM (active) | inactive |  | 3.16 µM (active) | inactive |  |
| CCCc1nc(C)c2c(=O)[nH]c(-c3cc(S(=O)(=O)N4CCN(CC)CC4)ccc3OCC)nn12 | inactive | 5.36 µM (active) | 10.7 µM (active) |  | inactive | inactive |  | 4.47 µM (active) |  | inactive |
